The text below walks through data of PubChem BioAssay (NCATS).

Values joined by “and” are separate entries in the source; they are usually repeats but may differ in a detail not shown here. Equal entries are not always repeated. Inconclusive results are not listed. Some compounds were tested as several samples or in several runs, with calls that do not always agree. Active and inactive are the calls of the source. Unless noted, calls come from the whole dose curve; as a rule, active = well fitted curve in the direction sought with a large enough effect; inconclusive = small, poorly fitted or top-dose-only effect, or another doubt; inactive = no such curve, though single readings can be large; an effect the other way counts as inactive or inconclusive.

Assay [1] is described as follows: qHTS for Inhibitors of Plasmodium falciparum (DD2) proliferation (AID 504314).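 For activity, negative = inhibition: parasite DNA measured by SYBR Green fluorescence after red cell lysis; plate controls were DMSO vehicle for no effect and artemisinin wells for full effect.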 The essentials:
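Infected RBCs, 0.3% parasitemia, 2.5% Hct; compound 72 h, 37C/5% CO2; lyse + SYBR Green I, RT overnight, dark; read ex485/em535; normalize to DMSO and artemisinin 0.29 uM.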
(In general: In qHTS, concentration-response curves come from the screen itself.)

Assay [2] in a line: qHTS for Inhibitors of Plasmodium falciparum (GB4) proliferation (AID 504315). Note: nearly all actives have a fitted effect of over 50% in size. The essentials:
(§1)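 Erythrocytes infected with P. falciparum line (0.3% parasitemia, 2.5% hematocrit final) incubated with compounds 72 h at 37 °C, 5% CO2; SYBR Green lysis buffer added, fluorescence read next day. Normalized to 0.29 uM artemisinin and DMSO.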

Assay [3] is described as follows: qHTS for Inhibitors of Plasmodium falciparum (7G8) proliferation (AID 504316). Note: nearly all actives have a fitted effect of over 65% in size. In outline:
as §1

The nature of assay [4]: qHTS for Inhibitors of Plasmodium falciparum (HB3) proliferation (AID 504318). Note: nearly all actives have a fitted effect of over 60% in size. In outline: as §1
For assay [5], the target named is Atrial natriuretic peptide receptor 1 (Homo sapiens) (UniProt P16066). The assay can be described thus: Natriuretic polypeptide receptor (hNpr1) antagonism - Pilot CMLD screen (AID 1347052; calls by dose curve;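 note: cGMP level read as GloSensor luciferase luminescence after agonist stimulation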).
Assay [6] is described as follows: qHTS for Inhibitors of Plasmodium falciparum (CP250) proliferation (AID 504320). The essentials:
as §1
Potency is the fitted concentration of half-maximal effect.

Chain of Atrial natriuretic peptide receptor 1 (Homo sapiens) (P16066 whole entry, looked up): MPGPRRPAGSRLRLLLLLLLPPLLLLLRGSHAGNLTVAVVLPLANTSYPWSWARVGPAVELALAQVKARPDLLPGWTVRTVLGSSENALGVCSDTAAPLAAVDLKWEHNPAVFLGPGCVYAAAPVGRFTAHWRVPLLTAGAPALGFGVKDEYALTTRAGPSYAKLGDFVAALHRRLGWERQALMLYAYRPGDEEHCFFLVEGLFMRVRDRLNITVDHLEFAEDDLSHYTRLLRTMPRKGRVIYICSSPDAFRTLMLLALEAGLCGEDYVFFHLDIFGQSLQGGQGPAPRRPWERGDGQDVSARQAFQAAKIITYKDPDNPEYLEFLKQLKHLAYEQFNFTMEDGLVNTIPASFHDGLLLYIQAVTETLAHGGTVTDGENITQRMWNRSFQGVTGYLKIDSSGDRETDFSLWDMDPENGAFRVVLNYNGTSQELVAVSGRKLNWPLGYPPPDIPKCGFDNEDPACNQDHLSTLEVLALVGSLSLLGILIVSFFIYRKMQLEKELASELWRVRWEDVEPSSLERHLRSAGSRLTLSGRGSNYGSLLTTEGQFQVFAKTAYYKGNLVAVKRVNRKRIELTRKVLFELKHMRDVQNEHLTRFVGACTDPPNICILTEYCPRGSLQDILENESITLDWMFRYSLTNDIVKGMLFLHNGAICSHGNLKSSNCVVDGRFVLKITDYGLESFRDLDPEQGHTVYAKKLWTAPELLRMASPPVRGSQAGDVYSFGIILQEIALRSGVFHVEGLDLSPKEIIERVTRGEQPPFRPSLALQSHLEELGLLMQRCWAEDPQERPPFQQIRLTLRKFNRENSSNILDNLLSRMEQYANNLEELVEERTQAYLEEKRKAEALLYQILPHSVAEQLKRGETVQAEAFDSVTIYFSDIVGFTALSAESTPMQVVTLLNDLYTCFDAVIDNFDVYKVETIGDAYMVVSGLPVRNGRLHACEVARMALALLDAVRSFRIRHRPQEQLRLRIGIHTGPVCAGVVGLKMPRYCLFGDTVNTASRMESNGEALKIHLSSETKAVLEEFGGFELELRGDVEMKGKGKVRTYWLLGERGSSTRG

For the compound `CCOC(=O)NN=C1C[C@@H](O)[C@@H](O)[C@@H]2[C@H]3C(=O)N(C[C@@H]4CCCO4)C(=O)[C@@H]3CC[C@H]12`, the Potency entry in assay [1], in assay [2], in assay [3], in assay [4] and in assay [5] was “inactive” throughout.

On to `Cc1ccc([S+](=O)([O-])N[C@@H]2COC(=O)CC=C[C@H](C)COC(=O)N[C@@H](C)C(=O)CC=C[C@H]2C)cc1`, for which the Potency result in assay [1], in assay [2], in assay [3], in assay [4], in assay [6] and in assay [5] was “inactive” in each case.

In the case of `COc1ccc(O[C@@H]2[C@H](O)CO[C@@H]2C=CC#Cc2ccccc2)cc1`, the Potency result in assay [1], in assay [2], in assay [3], in assay [4] and in assay [5] was “inactive” throughout.

`COC(=O)C1=C(C)[C@H](O)[C@@H](C)[C@](C)(c2cc(OC)c(C)c(OC)c2COc2ccccc2)O1`: the Potency result in assay [1], in assay [3], in assay [6] and in assay [5] was “inactive” each time. Further, the Potency in assay [2] is 2.13 µM (active) and inactive; in assay [4], 1.9 µM (active) and inactive.

With `C=CC1=C2C=C(C3CC3)N(C(CO)CO)C=C2C(=O)C(C)(OC(=O)c2ccco2)C1=O` (centres undefined), the Potency result in assay [1], in assay [2], in assay [3], in assay [4] and in assay [5] was “inactive” in each case.

As to `COc1ccc(O[C@H]2C=C[C@@H](c3ccccc3)O[C@H]2CON=C2[C@H]3CCn4c(=O)n(-c5ccccc5)c(=O)n4[C@@H]3[C@H](O)[C@@H]3O[C@H]23)cc1`, the Potency entry in assay [1], in assay [2], in assay [3], in assay [4], in assay [6] and in assay [5] was “inactive” each time.

In the case of `C=CCN1c2ccccc2[C@]23CCC(=O)N(CC4CC4)C2=NC(C(=O)OC)=C(C(=O)OC)[C@H]13`, the Potency result in assay [1], in assay [2], in assay [3], in assay [4], in assay [6] and in assay [5] was “inactive” throughout.

As to `CC1(OC(=O)C2CCCC2)C(=O)C=C2C=C3CCCN3C=C2C1=O` (centres undefined), the activity, negative = inhibition in assay [1] was 0.418% [at 1.12 µM] (inactive). The Potency result in assay [2], in assay [3], in assay [4] and in assay [5] was “inactive” each time.

For `Cc1cc2c(nc1C)CCCN2CC(O)CN1CCCc2nc(-c3ccc(Br)cc3)ccc21` (centres undefined), the Potency entry in assay [1], in assay [2], in assay [3], in assay [4], in assay [6] and in assay [5] was “inactive” in each case.

On to `O=P1(O)Oc2c(c(-c3ccccc3)cc3ccc4ccccc4c23)-c2c(-c3ccccc3)cc3ccc4ccccc4c3c2O1`, for which the Potency result in assay [1], in assay [2], in assay [3], in assay [4] and in assay [5] was “inactive” throughout.

Turning to `C=CCCCN1C=C(C(C)=O)C(c2ccccc2)NC1=O` (centres undefined), the Potency entry in assay [1], in assay [2], in assay [3], in assay [4], in assay [6] and in assay [5] was “inactive” each time.

`C[C@@H]1C=CCCO[C@]12C(=O)Nc1ccccc12`: the Potency entry in assay [1], in assay [2], in assay [3], in assay [4], in assay [6] and in assay [5] was “inactive” throughout.

On to `COC(=O)CC=C[C@@H](C)[C@@H](COc1ccccc1Br)OC`, for which the Potency result in assay [1], in assay [2], in assay [3], in assay [4] and in assay [6] was “inactive” throughout. Further, the Potency in assay [5] is 944 nM (active).

On to `C=CCOC(=O)N[C@@H](c1cccs1)C(C(C)=O)C(C)=O`, for which the Potency result in assay [1], in assay [2], in assay [3], in assay [4], in assay [6] and in assay [5] was “inactive” each time.

Take `O=C(c1ccccc1)[C@@H]1O[C@@H]1c1ccccc1`: the Potency entry in assay [1], in assay [2], in assay [3], in assay [4] and in assay [5] was “inactive” in each case.

For `CSc1nnc2c(n1)C[C@H](c1ccccc1)[C@@H](C)[C@@H](C(=O)N1CCCC1)C2`, the Potency entry in assay [1], in assay [2], in assay [3], in assay [4] and in assay [5] was “inactive” in each case.

`C=CCCC1(CCC)C(=O)C(=C(O)c2ccccc2)C(=O)C(CCC)=C1OC` (centres undefined): the Potency entry in assay [1], in assay [2], in assay [3], in assay [4], in assay [6] and in assay [5] was “inactive” in each case.

In the case of `COC(=O)N[C@@H](C=Cc1ccco1)[C@]1(C(=O)OC)CCCC1=O`, the Potency entry in assay [1], in assay [2], in assay [3], in assay [4], in assay [6] and in assay [5] was “inactive” throughout.

As for `C=C(C[C@]1(C(=O)OC)C[C@]2(CC=C(C)C)C(=O)C(C(=O)CC(C)C)=C(O)[C@@](CC=C(C)C)(C1)C2=O)C(=O)OC`, the Potency result in assay [1], in assay [2], in assay [3], in assay [4], in assay [6] and in assay [5] was “inactive” each time.

`COC(=O)C1=C(C(=O)OC)[C@@H]2N(Cc3ccccc3)c3ccccc3[C@@]23C[C@@H](C(=O)OC)N(C(=O)c2cccs2)C3=N1`: in assay [1], the activity, negative = inhibition was -0.326% [at 1.12 µM] (inactive). Also, the Potency entry in assay [2], in assay [3], in assay [4], in assay [6] and in assay [5] was “inactive” each time.

On to `COC(=O)N[C@H](CC(C)=O)c1ccc(F)cc1`, for which the Potency result in assay [1], in assay [2], in assay [3], in assay [4], in assay [6] and in assay [5] was “inactive” each time.

For `CC(C)(C)c1ccc(O[C@@H]2[C@H](O)CO[C@H]2C=CC#Cc2ccccc2)cc1`, the Potency entry in assay [1], in assay [2], in assay [3], in assay [4], in assay [6] and in assay [5] was “inactive” each time.

For the compound `COC(=O)CC=C1c2ccc(OC)cc2[C@@H](OC)[C@@H]1C`, the Potency entry in assay [1], in assay [2], in assay [3], in assay [4], in assay [6] and in assay [5] was “inactive” throughout.

With `CCN1C(=NCCc2ccc(Br)cc2)N[C@@H](c2ccccc2)[C@H](C(=O)OC)[C@H]1C`, the Potency result in assay [1], in assay [2], in assay [3], in assay [4], in assay [6] and in assay [5] was “inactive” throughout.

`O=C1c2ccccc2C(=O)N1CCCC[C@]12Cc3c(ccc4ccccc34)[C@H](O1)c1c(cc(-c3ccccc3)oc1=O)O2`: the Potency in assay [1] was 753 nM (active); in assay [2], 536 nM (active); in assay [3], 379 nM (active); in assay [4], 536 nM (active); in assay [6] it was 1510 nM (active). Besides, in assay [5], the Potency entry is “inactive”.

As to `C=CCOC(=O)N[C@H](C(C(=O)OC)=C(C)NCc1ccccc1)c1cccc(C(F)(F)F)c1`, the Potency result in assay [1], in assay [2], in assay [3], in assay [4] and in assay [6] was “inactive” throughout. Besides, the Potency result in assay [5] was “inactive and 1.33 µM (active)”.
